Data taken from the supplement of paper PMC7411054.
Counter-ions that a name gives are not always drawn.

Assays:
Assay in all cases: lowest phenotypically active concentration; higher = less potent
Conditions in all cases: treatment time: 24 h
A549-ACTB-RAB5A = test system: A549-ACTB-RAB5A
In short: (§1)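 Two criteria together defined phenotypic activity: deviation and reproducibility. Deviation meant ≥3 of 4 wells beyond the 95th percentile of Euclidean distances in solvent control wells, and reproducibility meant a median replicate Pearson correlation above the 95th percentile of non-replicates. Wells had been treated for 24 h at 0.3, 1, 3 or 9 µM in fifteen gene-edited A549, HepG2 and WPMY1 reporter lines before live imaging.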

A549-CANX-COX4 = test system: A549-CANX-COX4
In short: as §1

A549-GM130-SQSTM1 = test system: A549-GM130-SQSTM1
In short: as §1

A549-TUBA1B-RELA = test system: A549-TUBA1B-RELA
In short: as §1

HepG2-TP53BP1-CLTA = test system: HepG2-TP53BP1-CLTA
In short: as §1

HepG2-TUBA1B-RELA = test system: HepG2-TUBA1B-RELA
In short: as §1

WPMY1-ACTB-RAB5A = test system: WPMY1-ACTB-RAB5A
In short: as §1

WPMY1-CANX-COX4 = test system: WPMY1-CANX-COX4
In short: as §1

WPMY1-TUBA1B-RELA = test system: WPMY1-TUBA1B-RELA
In short: as §1

A549-TP53BP1-CLTA = test system: A549-TP53BP1-CLTA
In short: as §1

Measured: lowest phenotypically active concentration

CC[C@]12C=CCN3CC[C@]4(C(=C(C(=O)OC)C1)Nc1ccccc14)[C@@H]32 [Tabersonine dichlorhydrate]
not listed: A549-TP53BP1-CLTA
9 µM: all other assays above

COc1ccc(C[C@H]2NC[C@H](O)[C@H]2OC(C)=O)cc1 [Anisomycin]
≤ 0.3 µM: all assays above

CC[C@@H](C(=O)[C@@H](C)[C@@H](O)[C@H](C)[C@@H]1O[C@@H]([C@@H](CC)C(=O)O)CC[C@@H]1C)[C@H]1O[C@]2(C=C[C@@H](O)[C@]3(CC[C@@](C)([C@H]4CC[C@](O)(CC)[C@H](C)O4)O3)O2)[C@H](C)C[C@@H]1C [Salinomycin Sodium]
1 µM: A549-CANX-COX4 | HepG2-TP53BP1-CLTA
≤ 0.3 µM: all other assays above

C[C@@H]1O[C@@H](O[C@H]2C[C@@H](O)[C@]3(CO)[C@H]4[C@H](O)C[C@]5(C)[C@@H](C6=CC(=O)OC6)CC[C@]5(O)[C@@H]4CC[C@]3(O)C2)[C@H](O)[C@H](O)[C@H]1O [Strophantine octahydrate]
1 µM: A549-ACTB-RAB5A | A549-TUBA1B-RELA
≤ 0.3 µM: all other assays above

CC[C@@H](C)C(=O)O[C@H]1[C@H](O)[C@H]2[C@@H](CN3C[C@@H](C)CC[C@H]3[C@@]2(C)O)C2C[C@]34O[C@]5(O)[C@@H](OC(=O)[C@](C)(O)CC)CC[C@@]3(C)[C@@H]5[C@@H](OC(C)=O)[C@@H](OC(C)=O)[C@H]4[C@@]21O (stereo not given in full) [Protoveratrine A]
3 µM: A549-GM130-SQSTM1

C[C@@]12C(=O)OC(=O)[C@]1(C)[C@H]1CC[C@@H]2O1 [Cantharidin]
9 µM: HepG2-TP53BP1-CLTA | WPMY1-CANX-COX4
not listed: A549-TUBA1B-RELA
3 µM: all other assays above

COC(=O)[C@@]1(O)C[C@H]2O[C@]1(C)n1c3ccccc3c3c4c(c5c6ccccc6n2c5c31)C(=O)NC4
≤ 0.3 µM: all assays above

CC(C)(O)[C@H]1O[C@H]2CC[C@@]3(C)[C@@](O)(CC[C@H]4Cc5c([nH]c6ccccc56)[C@@]43C)C2=CC1=O [paxilline]
9 µM: A549-ACTB-RAB5A | HepG2-TP53BP1-CLTA

COc1ccc2c(c[n+](C)c3c4cc5c(cc4ccc23)OCO5)c1OC [Chelerythrine chloride]
3 µM: A549-ACTB-RAB5A
9 µM: A549-TP53BP1-CLTA | HepG2-TP53BP1-CLTA

C/C=C(/C)C(=O)O[C@H]1CC[C@@]2(C)[C@@H]3CC[C@H]4[C@]5(O)C[C@H](O)[C@@]6(O)[C@@H](CN7C[C@@H](C)CC[C@H]7[C@@]6(C)O)[C@]5(O)C[C@@]42O[C@]13O [Veratrine]
9 µM: HepG2-TUBA1B-RELA

C[C@]12CC[C@H](O)C[C@H]1CC[C@@H]1[C@@H]2CC[C@]2(C)[C@@H](C3=CC(=O)OC3)CC[C@]12O [Digitoxigenin]
1 µM: HepG2-TP53BP1-CLTA
not listed: A549-ACTB-RAB5A | A549-GM130-SQSTM1 | A549-TUBA1B-RELA
≤ 0.3 µM: all other assays above

C[C@H](N)Cc1ccccc1 [dextroamphetamine]
3 µM: A549-ACTB-RAB5A | A549-GM130-SQSTM1 | A549-TUBA1B-RELA

C[C@@H]1C[C@@H]([C@H](O)CC2CC(=O)NC(=O)C2)C(=O)[C@@H](C)C1 [Cycloheximide]
≤ 0.3 µM: A549-CANX-COX4 | A549-TP53BP1-CLTA | HepG2-TUBA1B-RELA | WPMY1-CANX-COX4 | WPMY1-TUBA1B-RELA
1 µM: WPMY1-ACTB-RAB5A
3 µM: HepG2-TP53BP1-CLTA

O=C1NC(=S)N(c2cccc(Br)c2)C(=O)/C1=C/c1ccco1
3 µM: WPMY1-ACTB-RAB5A
9 µM: A549-TUBA1B-RELA | HepG2-TUBA1B-RELA | WPMY1-CANX-COX4 | WPMY1-TUBA1B-RELA

CC(C)(C)c1cc(C=C(C#N)C#N)cc(Br)c1O
9 µM: A549-GM130-SQSTM1

Cc1c(C(=O)c2cccc3ccccc23)c2cccc3c2n1[C@H](CN1CCOCC1)CO3 [WIN 55,212-2 mesylate]
9 µM: A549-GM130-SQSTM1 | WPMY1-ACTB-RAB5A | WPMY1-CANX-COX4

C=C1C/C(=C\C)C(=O)O[C@@H]2CCN3CC=C(COC(=O)[C@]1(C)O)[C@H]23 [Seneciphylline]
9 µM: HepG2-TP53BP1-CLTA

C[C@H]1CC[C@@H]2N(C1)C[C@H]1[C@@H]3C[C@H]4[C@@H](CC(=O)[C@H]5C[C@@H](O)CC[C@@]54C)[C@@H]3CC[C@H]1[C@]2(C)O [Imperialine]
≤ 0.3 µM: WPMY1-ACTB-RAB5A | WPMY1-CANX-COX4

O=C1C=C2C=C[C@@H]3C[C@@]2(O1)[C@H]1CCCCN31 [Securinine]
9 µM: WPMY1-TUBA1B-RELA

C[C@@H](CO)NC(=O)[C@@H]1C=C2c3cccc4[nH]cc(c34)C[C@H]2N(C)C1 [Ergobasine]
9 µM: A549-GM130-SQSTM1 | A549-TP53BP1-CLTA | WPMY1-CANX-COX4

C[C@H]1C(=O)O[C@@H]2CCN3CC=C(COC(=O)[C@](C)(O)[C@]1(C)O)[C@H]23 [Monocrotaline]
3 µM: A549-TUBA1B-RELA

COc1cc2c(cc1O)C[C@H]1c3c(cc(O)c(OC)c3-2)CCN1C [Boldine]
9 µM: A549-GM130-SQSTM1 | A549-TUBA1B-RELA

N[C@@H]1C[C@H]1c1cc(F)cc(F)c1OCc1ccccc1
9 µM: WPMY1-ACTB-RAB5A

C[C@H]1CCCC=C[C@@H]2C[C@H](O)C[C@H]2[C@H](O)C=CC(=O)O1 [brefeldin-a]
not listed: A549-ACTB-RAB5A | A549-GM130-SQSTM1 | A549-TUBA1B-RELA
≤ 0.3 µM: all other assays above

Cc1sc2c(c1C)C(c1ccc(Cl)cc1)=N[C@H](CC(=O)OC(C)(C)C)c1nnc(C)n1-2
9 µM: WPMY1-TUBA1B-RELA

CC(C)C[C@H]1C(=O)N2CCC[C@H]2[C@]2(O)O[C@](NC(=O)[C@@H]3C=C4c5cccc6[nH]c(Br)c(c56)C[C@H]4N(C)C3)(C(C)C)C(=O)N12 [bromocriptine]
9 µM: A549-TP53BP1-CLTA | HepG2-TP53BP1-CLTA | HepG2-TUBA1B-RELA

C=C(C)[C@H]1Cc2c(ccc3c2O[C@@H]2COc4cc(OC)c(OC)cc4[C@@H]2C3=O)O1 [Rotenone]
1 µM: WPMY1-CANX-COX4 | WPMY1-TUBA1B-RELA
≤ 0.3 µM: A549-CANX-COX4 | A549-TP53BP1-CLTA | HepG2-TP53BP1-CLTA | HepG2-TUBA1B-RELA | WPMY1-ACTB-RAB5A
